This passage reports Inhibition results from ChEMBL document CHEMBL1157539, “Thousands of chemical starting points for antimalarial lead identification” (Nature, 2010).

What all share (type): functional
Assay [1] relates to Plasmodium falciparum. The assay is described as follows: GSK_TCMDC: Inhibition of Plasmodium falciparum 3D7 in whole red blood cells, using parasite LDH activity as an index of growth. Test compounds present at 2uM.
Assay [2] has as its system Plasmodium falciparum. The assay is described as follows: GSK_TCMDC: Inhibition of Plasmodium falciparum Dd2 in whole red blood cells, using parasite LDH activity as an index of growth. Test compounds present at 2uM.
A further assay concerns HepG2. In words: GSK_TCMDC: Percent inhibition of human HepG2 cell line. Test compounds present at 10uM.

As usually defined, the Inhibition is the drop in the measured response relative to a control, in per cent. Take `COc1cc2nc(N3CCC(CNC(=O)c4ccc(-c5cccc(C#N)c5)cc4)CC3)nc(N)c2cc1OC`: the Inhibition with Plasmodium falciparum [1] worked out at 100%; with Plasmodium falciparum [2], 100%; in the assay on HepG2 it was 18%.

Consider `CCCCn1c(-c2ccco2)nc2c(c(=O)c3ccccc3n2C)c1=O`, for which the Inhibition turned out to be 87% in the assay on Plasmodium falciparum [1], 64% with Plasmodium falciparum [2] and 11% in the assay with HepG2.

On to `CN(CCN(C)CC(O)c1ccc(Cl)c(Cl)c1)CC(O)c1ccc(Cl)c(Cl)c1.Cl` (stereo not given), for which the Inhibition in the assay with Plasmodium falciparum [1] is on record as 91%; in the assay with Plasmodium falciparum [2] it was 73%; with HepG2, 22%.

Consider `CCCCC(=O)Nc1nc2ccc([N+](=O)[O-])cc2s1`, for which the Inhibition worked out at 91% in the assay with Plasmodium falciparum [1], 69% in the assay on Plasmodium falciparum [2] and 9% in the assay with HepG2.

As to `Cc1nc(-c2cccc(Nc3nccc(NCC(O)c4ccccc4C(F)(F)F)n3)c2)cs1` (stereo not given), the results for the Inhibition in the assay with Plasmodium falciparum [1], with Plasmodium falciparum [2] and in the assay on HepG2 were 97%, 50% and 48%, respectively.

For `O=C(Nc1ccc(-c2csc(-c3nc4ccccc4[nH]3)c2)cc1)Nc1ccc(Cl)c(Cl)c1`, the results for the Inhibition with Plasmodium falciparum [1], in the assay on Plasmodium falciparum [2] and with HepG2 were 93%, 18% and 75%, respectively.

Consider `Cc1ccccc1C1CCN(C2CCC(NC(=O)c3ccc(-c4ccccc4)s3)CC2)CC1` (stereo not given), for which the Inhibition in the assay with Plasmodium falciparum [1] stood at 100%; in the assay with Plasmodium falciparum [2], 84%; in the assay with HepG2, 26%.

Consider `CC(=O)Nc1cccc(C(=O)Nc2cccc(-c3ccc(-c4nc5cccc(C)c5[nH]4)s3)c2)c1`, for which the figures for the Inhibition with Plasmodium falciparum [1], with Plasmodium falciparum [2] and in the assay on HepG2 were 99%, 26% and 75%, respectively.

On to `CNC(=O)C1Cc2c([nH]c3cc(Br)ccc23)C2(CCN(CCc3ccccc3)CC2)N1` (stereo not given), for which the Inhibition with Plasmodium falciparum [1] is given as 100%; with Plasmodium falciparum [2], 31%; in the assay on HepG2, 10%.

As to `Cc1cccc2nc(-c3cccc(-c4cccc(CNCCc5cccn5C)c4)c3)[nH]c12.O=C(O)C(F)(F)F`, the Inhibition in the assay on Plasmodium falciparum [1] is listed as 91%; in the assay with Plasmodium falciparum [2], 49%; with HepG2, 4%.

Regarding `O=C(Nc1ccc(-c2cccc(-c3nc4cc(F)ccc4[nH]3)c2)cc1)Nc1ccc(Cl)c(Cl)c1`, the Inhibition in the assay with Plasmodium falciparum [1] was 99%; with Plasmodium falciparum [2], 24%; in the assay on HepG2, 68%.

As for `N=C(N)CCN(Cc1ccccc1)c1ccc(Cl)cc1`, the figures for the Inhibition with Plasmodium falciparum [1], in the assay on Plasmodium falciparum [2] and with HepG2 were 98%, 98% and 1%, respectively.

Take `Cc1cc(NCCC(=O)Nc2ccccc2)nc(NCCc2cccnc2)n1.O=C(O)C(F)(F)F`: the figures for the Inhibition in the assay on Plasmodium falciparum [1], with Plasmodium falciparum [2] and with HepG2 were 84%, 4% and 0%, respectively.

In the case of `COc1ccc(NCc2cccc(-c3cccc(CNCCc4ccccc4)c3)c2)cc1.O=C(O)C(F)(F)F`, the Inhibition in the assay on Plasmodium falciparum [1] is listed as 96%; with Plasmodium falciparum [2], 14%; in the assay on HepG2 it was 41%.

In the case of `CC1CCN(c2nc(C(=O)Nc3ccc(F)cc3C(F)(F)F)c(C(C)C)s2)CC1.O=C(O)C(F)(F)F`, the Inhibition in the assay with Plasmodium falciparum [1] was determined as 100%; in the assay with Plasmodium falciparum [2], 66%; with HepG2, 5%.

For the molecule `CCOC(=O)c1ccc(NC(=O)N[C@H]2CCN(CCCCCNC(=O)/C=C/c3ccc(Cl)c(Cl)c3)C2)cc1`, the Inhibition in the assay with Plasmodium falciparum [1] worked out at 98%; in the assay on Plasmodium falciparum [2] it was 1%; with HepG2, 21%.

`O=C(O)C(F)(F)F.c1cc(CNCC2CCN(CC3CCCCC3)CC2)cc(-n2ccnc2)c1`: the Inhibition is recorded as 100% in the assay on Plasmodium falciparum [1], 99% in the assay on Plasmodium falciparum [2] and 18% in the assay with HepG2.

For the molecule `Cc1cc(N2CCC(NS(=O)(=O)c3ccccc3)CC2)nc(Nc2cccc(C#N)c2)n1.O=C(O)C(F)(F)F`, the Inhibition in the assay with Plasmodium falciparum [1] is on record as 93%; with Plasmodium falciparum [2], 29%; in the assay with HepG2, 52%.

On to `O=C(N[C@@H](CC1CCCCC1)C(=O)NCCN1CCOCC1)c1ccc(O)c(-c2ccc(Cl)c(Cl)c2)c1`, for which the Inhibition in the assay with Plasmodium falciparum [1] stood at 97%; in the assay on Plasmodium falciparum [2] it was 99%; with HepG2 it was 0%.

On to `CC[C@H](C)CNC(=O)c1ccnc(-c2cccc(CN(C)C3CCN(C)CC3)c2)c1.O=C(O)C(F)(F)F`, for which the Inhibition in the assay on Plasmodium falciparum [1] is on record as 100%; with Plasmodium falciparum [2], 33%; in the assay with HepG2 it was 0%.

With `Cc1ncsc1CCN1C(=O)CC2(C1=O)C(=O)N(Cc1ccccc1)c1ccc(Cl)cc12` (stereo not given), the figures for the Inhibition in the assay with Plasmodium falciparum [1], with Plasmodium falciparum [2] and in the assay with HepG2 were 86%, 46% and 0%, respectively.

Turning to `Cc1ccc2[nH]c3c(NCCN(C)C)ncnc3c2c1`, the values for the Inhibition in the assay on Plasmodium falciparum [1], in the assay on Plasmodium falciparum [2] and in the assay on HepG2 were 99%, 5% and 9%, respectively.

Turning to `CN(C)Cc1ccc(-c2ccc(NC(=O)c3ccc4c(=O)n(Cc5ccoc5)cnc4c3)cc2)cc1`, the Inhibition is 80% with Plasmodium falciparum [1], 16% in the assay with Plasmodium falciparum [2] and 32% in the assay with HepG2.

As for `Cc1cnc(C(=O)Nc2cccc(-c3cccc(-c4nc5cc(F)ccc5[nH]4)c3)c2)cn1`, the values for the Inhibition in the assay with Plasmodium falciparum [1], in the assay with Plasmodium falciparum [2] and in the assay on HepG2 were 99%, 24% and 25%, respectively.

As to `CN1CCC(N(Cc2ccc(N3CCN(Cc4c[nH]c5ccc(Cl)cc45)CC3)nc2)C2CC2)CC1`, the Inhibition in the assay on Plasmodium falciparum [1] was determined as 100%; in the assay with Plasmodium falciparum [2], 76%; with HepG2, 96%.

As to `CCCCN(CCCC)CC(O)c1cc(-c2ccc(Cl)cc2)nc2c(Cl)cc(Cl)cc12.Cl` (stereo not given), the Inhibition in the assay with Plasmodium falciparum [1] worked out at 97%; with Plasmodium falciparum [2], 97%; in the assay on HepG2 it was 0%.

`O=C(Nc1cccc(CCNCc2ccccc2)c1)Nc1cccc2ccccc12.O=C(O)C(F)(F)F`: the Inhibition in the assay with Plasmodium falciparum [1] amounted to 100%; with Plasmodium falciparum [2], 8%; with HepG2 it was 13%.

For the molecule `CN(C)C(=O)CCCn1c(CNCCCNc2cc(=O)c3ccccc3[nH]2)cc2c(Cl)cc(Cl)cc21.Cl`, the Inhibition is 89% with Plasmodium falciparum [1], 0% with Plasmodium falciparum [2] and 1% in the assay on HepG2.

In the case of `COc1ccc(N2CCN(CCCOc3ccc(NC(=O)c4cc(Cl)cc(Cl)c4)cc3)CC2)c(OC)c1`, the Inhibition is on record as 100% in the assay on Plasmodium falciparum [1], 41% in the assay on Plasmodium falciparum [2] and 38% in the assay with HepG2.

As to `CC(C)CN1CCCN(Cc2cccc(NC(=O)c3ccc(-c4ccccc4)cc3)c2)CC1.O=C(O)C(F)(F)F`, the Inhibition with Plasmodium falciparum [1] is given as 99%; in the assay with Plasmodium falciparum [2] it was 24%; in the assay with HepG2, 30%.
